Results published in PubChem BioAssay AID1159580 (chemical genetic matrix, 2015).
Where “and” joins values, the source holds several entries; their conditions need not be identical. Equal values may be shown once. About 2,000 (36%) of roughly 5,500 compounds were called active. Another 18% or so got no clear call; they are omitted. Rule as the data show it: active = normalized growth mostly below about 0.91 (no sharp cut-off); inconclusive = no clear call, values can overlap the other calls; inactive = mostly above about 0.92. This is one part of the list.

Assay: chemical genetic growth profiling, strain panel (AID 1159580);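 also: tested at 20 µM; growth read once vehicle control cultures reached saturation at 30 °C; 1 = growth at the plate median or of vehicle wells; lower values mean less growth of the strain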
Settings: S. cerevisiae deletion strains, growth OD

Measured: normalized growth

CCN(CC)CCOC(=O)c1ccc(N)cc1
inactive: locus YAL013W, strain DEP1, hits give low values 0.955 | locus YAL021C, strain ccr4, hits give low values 0.964 | locus YAL026C, strain drs2, hits give low values 0.989 | locus YAL030W, strain snc1, hits give low values 0.986 | locus YAL040C, strain CLN3, hits give low values 1.04 | locus YBL061C, strain skt5, hits give low values 0.999 | locus YBR009C, strain hhf1, hits give low values 0.95 | locus YBR021W, strain FUR4, hits give low values 1.01 | locus YBR023C, strain chs3, hits give low values 0.976 | locus YBR171W, strain sec66, hits give low values 0.988 | locus YBR229C, strain ROT2, hits give low values 1.01 | locus YBR231C, strain swc5, hits give low values 1.01 | locus YBR279W, strain paf1, hits give low values 0.979 | locus YCL011C, strain gbp2, hits give low values 0.955 | locus YCL016C, strain dcc1, hits give low values 0.963 | locus YCL029C, strain bik1, hits give low values 0.989 | locus YCL061C, strain MRC1 (second series), hits give low values 0.977 | locus YCL061C, strain MRC1, hits give low values 0.975 | locus YCL069W, strain vba3, hits give low values 0.972 | locus YCR088W, strain abp1, hits give low values 0.978 | locus YDL005C, strain med2, hits give low values 0.99 | locus YDL035C, strain GPR1, hits give low values 1.01 | locus YDL040C, strain nat1, hits give low values 1 | locus YDL074C, strain BRE1, hits give low values 1.03 | locus YDL101C, strain DUN1, hits give low values 1.01 | locus YDL134C, strain PPH21, hits give low values 1.01 | locus YDL185W, strain tfp1, hits give low values 0.995 | locus YDL192W, strain arf1, hits give low values 0.986 | locus YDR001C, strain nth1, hits give low values 0.973 | locus YDR069C, strain doa4, hits give low values 0.998 | locus YDR101C, strain arx1, hits give low values 1 | locus YDR137W, strain rgp1, hits give low values 0.98 | locus YDR150W, strain NUM1, hits give low values 0.999 | locus YDR159W, strain sac3, hits give low values 0.928 | locus YDR162C, strain NBP2, hits give low values 1.01 | locus YDR195W, strain ref2 0.999 | locus YDR297W, strain sur2, hits give low values 0.986 | locus YDR318W, strain mcm21, hits give low values 0.977 | locus YDR334W, strain swr1, hits give low values 0.982 | locus YDR335W, strain msn5, hits give low values 0.981 | locus YDR363W, strain ESC2, hits give low values 1.01 | locus YDR388W, hits give low values 0.997 | locus YDR392W, strain spt3, hits give low values 0.928 | locus YDR502C, strain sam2, hits give low values 0.997 | locus YEL003W, strain gim4, hits give low values 0.98 | locus YEL037C, strain rad23, hits give low values 0.989 | locus YEL061C, strain CIN8 (second series), hits give low values 0.978 | locus YEL061C, strain CIN8, hits give low values 1.01 | locus YER002W, strain NOP16, hits give low values 0.984 | locus YER015W, strain faa2, hits give low values 1 | locus YER016W, strain bim1, hits give low values 0.979 | locus YER110C, hits give low values 0.999 | locus YER111C, strain swi4, hits give low values 0.977 | locus YER155C, strain BEM2 (second series), hits give low values 1.06 | locus YER155C, strain BEM2, hits give low values 1 | locus YER167W, strain BCK2, hits give low values 1 | locus YFR010W, strain ubp6, hits give low values 0.988 | locus YGL078C, strain dbp3, hits give low values 0.997 | locus YGL086W, strain mad1, hits give low values 0.994 | locus YGL167C, strain pmr1, hits give low values 0.997 | locus YGL173C, strain kem1, hits give low values 0.994 | locus YGL227W, strain vid30, hits give low values 0.984 | locus YGL240W, strain doc1, hits give low values 1.01 | locus YGL248W, strain PDE1, hits give low values 1.01 | locus YGL253W, strain hxk2, hits give low values 0.963 | locus YGR078C, strain PAC10, hits give low values 1.01 and 0.99 | locus YGR135W, strain pre9, hits give low values 0.997 | locus YGR229C, strain SMI1, hits give low values 0.964 | locus YGR252W, strain gcn5, hits give low values 0.998 | locus YHR013C, strain ard1, hits give low values 0.969 | locus YHR027C, strain rpn1, hits give low values 0.97 | locus YHR030C, strain SLT2, hits give low values 1 and 1.05 | locus YHR079C, strain IRE1 (second series), hits give low values 0.981 | locus YHR079C, strain IRE1, hits give low values 1.04 | locus YHR094C, strain hxt1, hits give low values 0.983 | locus YHR129C, strain ARP1, hits give low values 1.01 | locus YHR142W, strain chs7, hits give low values 0.972 | locus YHR200W, strain rpn10, hits give low values 0.997 | locus YIL066C, strain RNR3, hits give low values 1.01 | locus YIL073C, strain SPO22, hits give low values 0.969 | locus YIL125W, strain kgd1, hits give low values 0.995 | locus YIR030C, strain dcg1, hits give low values 0.993 | locus YJL092W, strain hpr5, hits give low values 0.992 | locus YJL095W, strain BCK1 (second series), hits give low values 0.993 | locus YJL095W, strain BCK1, hits give low values 1.03 | locus YJL115W, strain asf1, hits give low values 0.98 | locus YJL129C, strain trk1, hits give low values 0.989 | locus YJL134W, strain LCB3, hits give low values 0.999 | locus YJL154C, strain vps35, hits give low values 0.987 | locus YJL164C, strain tpk1, hits give low values 0.961 | locus YJL166W, strain qcr8, hits give low values 1.02 | locus YJL168C, strain set2, hits give low values 0.993 | locus YJL187C, strain SWE1 (second series), hits give low values 1.01 | locus YJR043C, strain POL32, hits give low values 1.01 | locus YJR066W, strain TOR1, hits give low values 0.999
